We go through seven compounds from PubChem BioAssay (NCATS).

Unmarked numbers belong to inactive results. Inconclusive results are not listed. Calls of active or inactive are those of the source. Unless noted, calls come from the whole dose curve; as a rule, active = well fitted curve in the direction sought with a large enough effect; inconclusive = small, poorly fitted or top-dose-only effect, or another doubt; inactive = no such curve, though single readings can be large; an effect the other way counts as inactive or inconclusive.

The target in assay [1] is Lysosomal acid glucosylceramidase (Homo sapiens) (UniProt P04062). In words: Glucocerebrosidase-p2 (AID 348; in the data active = potency below about 10 µM; note: potency is the fitted concentration of half-maximal effect). The following applies: purified GBA, blue fluorogenic substrate, 40 min. The method in brief:
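Normal human glucocerebrosidase (0.2 nM) with blue fluorogenic substrate (80 uM final) in citrate/phosphate pH 5.9 with 10mM sodium taurocholate, 0.01% tween-20; 40 min RT, NaOH/glycine stop; fluorescence Ex 365/Em 440; AC50 from a titration from 0.6 nM upwards.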

Assay [2] in a line: AP1 Signaling Pathway (AID 357; active = well fitted curve in either direction with a large enough effect, not every such curve was filed as active;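 note: ME-180 reporter cells stimulated with EGF at its EC50 level; % is set by controls: 0 for no effect and ±100 for the full control effect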). To be noted: ME-180 AP-1-bla reporter, EGF-induced, beta-lactamase ratio, 5 h; at 7.69 µM (top of the series) unless noted. The method in brief:
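First, ME-180 AP-1-bla cells were cultured overnight at 37 °C in low-serum Opti-MEM. Next, titrated compounds with EC50 EGF were incubated 5 hours. Finally, CCF4 was added for 2.5 hours and the 460/530 nm ratio recorded.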

Assay [3] can be described thus: NFAT Signaling Pathway (AID 444; active = well fitted curve in either direction with a large enough effect, not every such curve was filed as active;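 note: carbachol stimulus at about its EC50 of 1 µM final; % is set by controls: 0 for no effect and ±100 for the full control effect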). The following applies: Jurkat NFAT-bla M1, carbachol, beta-lactamase ratio, 5 h; at 7.69 µM (top of the series) unless noted. The method in brief:
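Read-out: CCF4 FRET ratio (460 nm/530 nm) after 1 h RT dye loading, used for %activity and AC50 from titration series. Cells: Jurkat NFAT-β-lactamase/M1 line, treated with compound plus 1 uM carbachol for 5 h, 37 °C.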

Assay [4] can be described thus: Stat Signaling Pathway (AID 446; active = well fitted curve in either direction with a large enough effect, not every such curve was filed as active;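 note: ME-180 cervical cancer cells given 40 pM IL-6 alongside compound; SIE-controlled beta-lactamase reporter measured as 460/530 nm FRET emission ratio; % is set by controls: 0 for no effect and ±100 for the full control effect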). To be noted: ME-180 (cervical carcinoma) SIE beta-lactamase reporter, IL-6 stimulated, 5 h; at 7.69 µM (top of the series) unless noted. The method in brief:
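Normalization used AC90 stimulation (300 pM IL-6) and AC90 inhibition (125 nM pan-JAK inhibitor at 40 pM IL-6). The underlying signal is SIE-driven beta-lactamase in ME-180 cells after 5 h IL-6 exposure with compound.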

The target of assay [5] is Glucocorticoid receptor (Homo sapiens) (UniProt P04150). In words: GR-GFP Redistribution (AID 450;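 active = compounds whose dose series gives a full or clear partial fitted curve of increased nuclear translocation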; note: potency is the fitted concentration of half-maximal effect). To be noted: U2OS GR-GFP nuclear translocation, laser cytometry, 2 h.
Assay [6] has the same target. Kind of assay: GR-EFC Redistribution (AID 451; calls by dose curve; note: potency is the fitted concentration of half-maximal effect). To be noted: CHO-K1 GR-EFC translocation, beta-gal luminescence, 2 h. A digest of the protocol:
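Translocation of GR-ED fusion to nuclear EA restores b-gal, read by luminescence after 1 h room-temperature detection. Engineered CHO-K1 biosensor cells, 1,000/well, exposed 2 h at 37 C to titrations up to 46 uM final.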

Assay [7] has as its target Dual specificity protein kinase CLK4 (Homo sapiens) (UniProt Q9HAZ1). In words: qHTS Assay for Inhibitors of CDC-like Kinase 4 (Kinase-Glo Assay) (AID 1770). Note: % is set by controls: 0 for no effect and ±100 for the full control effect; nearly all actives have a fitted effect of over 65% in size. To be noted: recombinant Clk4, Kinase-Glo ATP depletion luminescence; series mostly up to 66.7 µM. A digest of the protocol:
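Clk4 25 nM, RS peptide 100 uM, ATP 1 uM, pH 7.5 Tris, 10 mM MgCl2, 2.5 mM DTT; 4.5 h RT; ATP depletion read by Kinase-Glo luminescence.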
(Quantitative high-throughput screening tests each substance at several concentrations.)

The target is the same in assay [8]. In words: qHTS Assay for Inhibitors of CDC-like Kinase 4 (ADP-Glo Assay) (AID 1771). Note: % is set by controls: 0 for no effect and ±100 for the full control effect; nearly all actives have a fitted effect of over 70% in size. The following applies: recombinant CLK4, ADP-Glo luminescence; series mostly up to 80 µM. A digest of the protocol: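 25 nM Clk4, 100 uM RS peptide, 1 uM ATP (final); 2 mM MgCl2, 0.5 mM EGTA, 2.5 mM DTT, 0.01% Triton X-100; 1 hr RT. ADP-Glo readout: ATP depletion 45 min, conversion/luciferase 30 min, luminescence.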

For assay [9] the target is unchanged. Kind of assay: qHTS Assay for Inhibitors of CDC-like Kinase 4 (ADP-FP Assay) (AID 1795).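 Note: recombinant human CLK4 phosphorylating RS repeat peptide at 1 µM ATP; % is set by controls: 0 for no effect and ±100 for the full control effect; nearly all actives have a fitted effect of over 60% in size.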 To be noted: Transcreener ADP fluorescence polarization; series mostly up to 50 µM. The method in brief: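 Kinase activity was followed as ADP output, converted from fluorescence polarization with a calibration curve. Reactions ran one hour at low ATP (1 uM) with RS peptide substrate.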

In assay [10] the target is Ubiquitin carboxyl-terminal hydrolase 1 (Homo sapiens) (UniProt O94782). Kind of assay: Inhibitors of USP1/UAF1: Pilot qHTS (AID 504865).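 Note: rhodamine fluorescence freed from ubiquitin-rhodamine substrate followed over time; top concentration of the series differs between compounds; % is set by controls: 0 for no effect and ±100 for the full control effect; nearly all actives have a fitted effect of over 35% in size.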 The following applies: purified USP1/UAF1, Ub-rhodamine cleavage fluorescence; series mostly up to 54.9 µM. The method in brief:
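Enzyme-free wells gave the negative control, while test wells held 1nM USP1/UAF1 preincubated with compound for 15 min at room temperature. Ub-Rho at 150nM final started the reaction, and fluorescence at 480/540 nm was recorded kinetically.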

Assay [11] is described as follows: Primary qHTS for small molecule stabilizers of the endoplasmic reticulum resident proteome: Secreted ER Calcium Modulated Protein (SERCaMP) assay (AID 1508630). Note: % is set by controls: 0 for no effect and ±100 for the full control effect. The following applies: SH-SY5Y GLuc-SERCaMP (Gaussia luciferase released on ER calcium loss) secretion, thapsigargin, luminescence; series mostly up to 38.4 µM. The method in brief: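 The SH-SY5Y reporter protocol was run at 3 concentrations up to 38.3 uM (primary) or 11 concentrations (follow-up): 16 h compound, 100 nM thapsigargin for 4 h, then extracellular luciferase luminescence.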

Assay [12] has as its target Mitogen-activated protein kinase 10 (Mus musculus) (UniProt Q61831). Kind of assay: JNK3 AlphaScreen Assay (AID 530; active = well fitted curve in either direction with a large enough effect, not every such curve was filed as active). To be noted: JNK3 lysate, c-Jun phosphorylation; series mostly up to 57.1 µM. A digest of the protocol:
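Kinase buffer: 20 mM Tris-HCl pH 7.6, 10 mM MgCl2, 1 mM DTT, 0.1 mM Na3VO4, 0.01% Tween-20; ATP 10 uM. Substrate biotin-GST-cJun(1-79), enzyme from activated HepG2 lysates. Detection by Ser73 phospho-antibody AlphaScreen.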

Assay [13] addresses Cytochrome P450 1A2 (Homo sapiens) (UniProt P05177). Kind of assay: p450-cyp1a2 (AID 410; calls by dose curve; note: potency is the fitted concentration of half-maximal effect). The following applies: recombinant CYP1A2, luciferin-ME demethylation, luminescence; series mostly up to 57 µM. The method in brief: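 20nM CYP1A2, 100uM Luciferin-ME (=Km), 100mM KPO4; cpd 10 min RT; +NADPH regen, 60 min RT; stop/detect 20 min; luminescence. Normalized to furafylline 57 uM = full inhibition.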

The target in assay [14] is 3',5'-cyclic-AMP phosphodiesterase 4B (Homo sapiens) (UniProt Q07343). In words: qHTS Assay for Inhibitors of PDE-IV (AID 607; active = well fitted activation curve with a large enough effect in the main read-out, with a control signal flat, not every such curve was filed as active; note: % of control where 0% means no effect). To be noted: HEK293 ACTOne CNG channel cells, membrane potential fluorescence; series mostly up to 22.9 µM. A digest of the protocol:
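HEK293 ACTOne cells with CNG channel (1000/well), endogenous PDE4; membrane potential dye, compounds up to 22.9 uM final. Fluorescence Ex 535/Em 590; RO 20-1724 (100 uM final) as reference.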

Chain of Dual specificity protein kinase CLK4 (Homo sapiens) (Q9HAZ1 whole entry, looked up): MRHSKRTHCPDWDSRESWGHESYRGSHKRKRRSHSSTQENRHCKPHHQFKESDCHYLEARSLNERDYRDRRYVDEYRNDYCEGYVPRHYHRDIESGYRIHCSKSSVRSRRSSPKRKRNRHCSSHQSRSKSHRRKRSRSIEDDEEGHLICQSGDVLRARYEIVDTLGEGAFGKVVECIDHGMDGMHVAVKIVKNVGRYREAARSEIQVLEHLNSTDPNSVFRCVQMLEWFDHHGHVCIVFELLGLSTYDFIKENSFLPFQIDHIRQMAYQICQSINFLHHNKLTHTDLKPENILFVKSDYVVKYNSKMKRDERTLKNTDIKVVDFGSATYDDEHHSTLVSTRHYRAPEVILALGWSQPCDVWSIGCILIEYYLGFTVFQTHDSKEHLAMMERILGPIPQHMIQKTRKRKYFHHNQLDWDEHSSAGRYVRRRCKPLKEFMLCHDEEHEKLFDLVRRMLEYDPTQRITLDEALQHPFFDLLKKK
Chain of 3',5'-cyclic-AMP phosphodiesterase 4B (Homo sapiens) (Q07343 whole entry, looked up): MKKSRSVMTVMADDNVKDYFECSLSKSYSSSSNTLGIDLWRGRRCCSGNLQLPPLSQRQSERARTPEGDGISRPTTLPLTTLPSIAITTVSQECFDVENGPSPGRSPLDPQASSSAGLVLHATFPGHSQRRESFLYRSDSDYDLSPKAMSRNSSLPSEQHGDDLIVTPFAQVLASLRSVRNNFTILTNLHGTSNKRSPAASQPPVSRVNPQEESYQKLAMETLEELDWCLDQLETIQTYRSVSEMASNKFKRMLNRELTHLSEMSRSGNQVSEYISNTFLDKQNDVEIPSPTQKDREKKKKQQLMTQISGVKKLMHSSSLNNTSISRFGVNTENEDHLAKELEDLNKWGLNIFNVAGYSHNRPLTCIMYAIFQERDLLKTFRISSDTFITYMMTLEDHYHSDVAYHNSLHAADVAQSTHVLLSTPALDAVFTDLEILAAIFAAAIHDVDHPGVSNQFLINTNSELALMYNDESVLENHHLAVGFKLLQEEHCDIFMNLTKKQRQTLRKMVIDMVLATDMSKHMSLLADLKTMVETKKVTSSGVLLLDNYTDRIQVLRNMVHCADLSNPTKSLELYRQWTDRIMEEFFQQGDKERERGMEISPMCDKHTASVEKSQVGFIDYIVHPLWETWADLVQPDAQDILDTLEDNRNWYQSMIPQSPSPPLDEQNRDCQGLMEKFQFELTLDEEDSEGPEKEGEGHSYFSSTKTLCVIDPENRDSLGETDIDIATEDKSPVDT
Chain of Lysosomal acid glucosylceramidase (Homo sapiens) (P04062 whole entry, looked up): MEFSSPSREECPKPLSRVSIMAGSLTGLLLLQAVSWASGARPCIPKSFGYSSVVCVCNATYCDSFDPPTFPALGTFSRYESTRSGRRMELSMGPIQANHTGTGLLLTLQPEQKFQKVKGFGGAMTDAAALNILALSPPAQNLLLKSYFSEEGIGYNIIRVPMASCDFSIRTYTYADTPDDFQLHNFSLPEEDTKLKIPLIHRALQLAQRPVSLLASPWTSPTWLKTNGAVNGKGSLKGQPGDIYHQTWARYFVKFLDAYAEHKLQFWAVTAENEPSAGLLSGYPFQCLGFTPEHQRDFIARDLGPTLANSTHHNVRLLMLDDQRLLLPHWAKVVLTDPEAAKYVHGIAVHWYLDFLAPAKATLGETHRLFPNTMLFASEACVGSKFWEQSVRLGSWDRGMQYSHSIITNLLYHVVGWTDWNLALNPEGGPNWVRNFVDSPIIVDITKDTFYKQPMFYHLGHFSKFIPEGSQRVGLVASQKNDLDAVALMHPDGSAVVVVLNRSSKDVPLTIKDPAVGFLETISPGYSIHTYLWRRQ
Chain of Glucocorticoid receptor (Homo sapiens) (P04150 whole entry, looked up): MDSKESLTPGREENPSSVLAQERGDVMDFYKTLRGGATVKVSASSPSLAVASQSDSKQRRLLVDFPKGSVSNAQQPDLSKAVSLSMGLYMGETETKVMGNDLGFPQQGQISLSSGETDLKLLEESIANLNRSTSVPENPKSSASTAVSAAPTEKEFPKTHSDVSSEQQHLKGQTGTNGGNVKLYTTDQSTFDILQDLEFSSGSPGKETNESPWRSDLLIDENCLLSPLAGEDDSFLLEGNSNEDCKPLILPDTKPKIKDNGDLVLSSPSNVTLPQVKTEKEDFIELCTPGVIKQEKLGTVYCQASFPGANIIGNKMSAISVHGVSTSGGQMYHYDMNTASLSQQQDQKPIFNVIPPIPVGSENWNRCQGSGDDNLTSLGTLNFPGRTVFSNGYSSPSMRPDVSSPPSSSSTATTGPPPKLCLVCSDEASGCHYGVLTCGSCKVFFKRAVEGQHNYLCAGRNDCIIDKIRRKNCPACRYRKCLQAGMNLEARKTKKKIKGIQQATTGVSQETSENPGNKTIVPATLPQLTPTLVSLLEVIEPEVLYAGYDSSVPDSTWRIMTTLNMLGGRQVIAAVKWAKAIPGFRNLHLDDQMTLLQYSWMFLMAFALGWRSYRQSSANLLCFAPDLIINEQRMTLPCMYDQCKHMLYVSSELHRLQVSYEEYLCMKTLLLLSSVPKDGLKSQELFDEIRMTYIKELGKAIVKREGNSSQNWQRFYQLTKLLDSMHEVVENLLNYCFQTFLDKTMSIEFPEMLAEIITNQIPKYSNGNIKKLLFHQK
Chain of Ubiquitin carboxyl-terminal hydrolase 1 (Homo sapiens) (O94782 whole entry, looked up): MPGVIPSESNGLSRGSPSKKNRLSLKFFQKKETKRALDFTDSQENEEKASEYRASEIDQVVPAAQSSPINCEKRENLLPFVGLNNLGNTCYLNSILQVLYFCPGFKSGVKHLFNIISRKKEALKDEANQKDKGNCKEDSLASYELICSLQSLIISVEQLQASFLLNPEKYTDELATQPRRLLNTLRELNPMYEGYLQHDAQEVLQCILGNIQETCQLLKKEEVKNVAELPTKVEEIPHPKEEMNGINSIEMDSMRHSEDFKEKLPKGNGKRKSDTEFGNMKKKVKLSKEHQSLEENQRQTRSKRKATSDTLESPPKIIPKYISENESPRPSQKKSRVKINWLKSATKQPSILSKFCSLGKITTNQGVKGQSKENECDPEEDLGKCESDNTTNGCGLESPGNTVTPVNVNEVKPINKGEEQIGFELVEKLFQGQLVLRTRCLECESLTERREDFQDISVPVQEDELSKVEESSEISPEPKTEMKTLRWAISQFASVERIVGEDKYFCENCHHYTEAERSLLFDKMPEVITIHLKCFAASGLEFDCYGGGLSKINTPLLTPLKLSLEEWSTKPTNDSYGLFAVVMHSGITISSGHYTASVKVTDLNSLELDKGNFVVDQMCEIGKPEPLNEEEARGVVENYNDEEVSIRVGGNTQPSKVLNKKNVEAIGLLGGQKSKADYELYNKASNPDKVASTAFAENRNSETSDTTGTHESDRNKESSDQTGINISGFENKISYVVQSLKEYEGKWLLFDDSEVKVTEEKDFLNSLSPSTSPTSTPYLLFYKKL
Chain of Cytochrome P450 1A2 (Homo sapiens) (P05177 whole entry, looked up): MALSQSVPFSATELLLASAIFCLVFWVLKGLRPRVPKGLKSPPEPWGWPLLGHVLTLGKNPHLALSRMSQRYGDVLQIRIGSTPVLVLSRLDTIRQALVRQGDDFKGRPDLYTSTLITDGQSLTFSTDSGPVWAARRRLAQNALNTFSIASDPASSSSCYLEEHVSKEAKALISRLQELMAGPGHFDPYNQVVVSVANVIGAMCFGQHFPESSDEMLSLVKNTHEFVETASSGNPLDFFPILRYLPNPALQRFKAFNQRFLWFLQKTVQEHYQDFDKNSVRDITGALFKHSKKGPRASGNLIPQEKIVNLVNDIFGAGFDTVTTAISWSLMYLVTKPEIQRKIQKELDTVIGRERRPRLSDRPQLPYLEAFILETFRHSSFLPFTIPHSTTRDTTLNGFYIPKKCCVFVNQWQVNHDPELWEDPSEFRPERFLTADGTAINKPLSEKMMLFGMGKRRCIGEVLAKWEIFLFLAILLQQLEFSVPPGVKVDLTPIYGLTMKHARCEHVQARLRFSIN

For the compound `COc1cccc(Cn2c(=O)c(-c3cc(F)cc(F)c3)nc3cncnc32)c1`, the Potency in [1] is above 11.4 µM; in [5], above 9.22 µM; in assay [6], above 46 µM. The activity change, negative = inhibition in [2] is 0.277%; in assay [3], 0.731%. Further, the activity, negative = inhibition in assay [4] was -1.76%. The Potency result in assay [7], in assay [8], in assay [9] and in assay [10] was “inactive” each time. Moreover, in assay [11], the result was inactive.

As for `COc1cccc(-c2cncnc2Nc2ccccc2)c1`, the Potency was above 11.4 µM in assay [1], above 46 µM in assay [5] and above 46 µM in assay [6]. The figures for the activity change, negative = inhibition in [2] and in assay [3] were -6.33% and 0.84%, respectively. The activity, negative = inhibition in assay [4] was -2.57%. Besides, the Potency entry in [12], in assay [7], in assay [8], in [9] and in assay [10] was “inactive” in each case. The outcome in assay [11] was inactive.

`O=c1c(-c2ccc(F)cc2)nc2cncnc2n1Cc1ccccc1`: the Potency in [1] was above 11.4 µM; in assay [5] it was above 9.22 µM; in assay [6], above 46 µM. In addition, the activity change, negative = inhibition in assay [2] was -5.88%; in [3], -16.1%. In addition, the activity, negative = inhibition in [4] was 9.13%. Further, the Potency result in assay [12], in assay [7], in [8], in assay [9] and in assay [10] was “inactive” throughout. Also, the outcome in assay [11] was inactive.

As to `COc1ncc2nc(-c3cccs3)c(=O)n(Cc3cccs3)c2n1`, the figures for the Potency in [1], in [5] and in assay [6] were above 11.4 µM, above 9.22 µM and above 46 µM, respectively. Moreover, the values for the activity change, negative = inhibition in assay [2] and in [3] were 5.34% and 5.36%, respectively. For the same compound, the activity, negative = inhibition in [4] is -1.88%. The Potency result in assay [12], in assay [7], in assay [8], in assay [9] and in assay [10] was “inactive” each time. In assay [11], the result was inactive.

Regarding `CN(C)c1ncc2nc(-c3cccc(C#N)c3)c(=O)n(C[C@H]3CCCO3)c2n1`, the Potency in [1] was above 11.4 µM; in [13], 3.16 µM (active); in assay [6], above 46 µM. The activity change, negative = inhibition in [2] was -22.3%. Further, in assay [4], the activity, negative = inhibition was 1.32%. The Potency result in [12], in assay [14], in [7], in [8], in assay [9] and in assay [10] was “inactive” each time. Moreover, the result in assay [11] was inactive.

Take `c1cncc(CNc2ncncc2-c2ccoc2)c1`: the Potency was above 11.4 µM in assay [1], above 46 µM in assay [5] and above 46 µM in assay [6]. Besides, the activity change, negative = inhibition in assay [2] was 2.19%; in [3] it was 7.14%. In assay [4], the activity, negative = inhibition is -4.52%. For the same compound, the Potency entry in [12], in assay [14], in assay [7], in assay [8], in assay [9] and in [10] was “inactive” in each case. The outcome in assay [11] was inactive.

As to `Cn1c(=O)c(CCc2ccccc2)nc2cnc(N3CCOCC3)nc21`, the values for the Potency in assay [1], in assay [5] and in [6] were above 11.4 µM, above 9.22 µM and above 46 µM, respectively. The values for the activity change, negative = inhibition in [2] and in assay [3] were -10.6% and 10.9%, respectively. In addition, in [4], the activity, negative = inhibition is 1.67%. Also, the Potency result in [12], in assay [14], in assay [7], in assay [8], in assay [9] and in assay [10] was “inactive” in each case. Further, the result in assay [11] was inactive.
